Shown are actives, neighbours in structure and some others; about 3.8% of the full set was active somewhere.
Mdm2 MdmX PPI: disrupts the human Mdm2-MdmX interaction. inhibition, % at 8 µM. actives 3% (n = 330,000). O15151+Q00987. SaOS-2 split-luciferase Mdm2/MdmX complementation, luminescence. AID 485346;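 active = inhibition of at least 50% at 8 µM in the primary screen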
Target sequence (O15151 whole entry, looked up): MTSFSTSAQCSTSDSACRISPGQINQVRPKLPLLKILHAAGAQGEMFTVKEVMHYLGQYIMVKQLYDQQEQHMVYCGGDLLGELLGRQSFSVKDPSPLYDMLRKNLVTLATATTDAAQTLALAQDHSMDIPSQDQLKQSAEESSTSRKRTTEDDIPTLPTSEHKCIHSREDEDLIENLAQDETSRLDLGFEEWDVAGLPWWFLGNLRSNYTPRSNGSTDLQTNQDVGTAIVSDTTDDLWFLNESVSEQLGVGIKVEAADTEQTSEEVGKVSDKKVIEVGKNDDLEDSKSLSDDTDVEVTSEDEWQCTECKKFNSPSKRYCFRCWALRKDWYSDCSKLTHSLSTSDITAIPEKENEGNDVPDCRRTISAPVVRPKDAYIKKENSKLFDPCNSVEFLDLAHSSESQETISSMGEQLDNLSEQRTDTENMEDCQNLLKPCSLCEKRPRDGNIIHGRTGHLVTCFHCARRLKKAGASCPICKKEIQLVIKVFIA
Target sequence (Q00987 whole entry, looked up): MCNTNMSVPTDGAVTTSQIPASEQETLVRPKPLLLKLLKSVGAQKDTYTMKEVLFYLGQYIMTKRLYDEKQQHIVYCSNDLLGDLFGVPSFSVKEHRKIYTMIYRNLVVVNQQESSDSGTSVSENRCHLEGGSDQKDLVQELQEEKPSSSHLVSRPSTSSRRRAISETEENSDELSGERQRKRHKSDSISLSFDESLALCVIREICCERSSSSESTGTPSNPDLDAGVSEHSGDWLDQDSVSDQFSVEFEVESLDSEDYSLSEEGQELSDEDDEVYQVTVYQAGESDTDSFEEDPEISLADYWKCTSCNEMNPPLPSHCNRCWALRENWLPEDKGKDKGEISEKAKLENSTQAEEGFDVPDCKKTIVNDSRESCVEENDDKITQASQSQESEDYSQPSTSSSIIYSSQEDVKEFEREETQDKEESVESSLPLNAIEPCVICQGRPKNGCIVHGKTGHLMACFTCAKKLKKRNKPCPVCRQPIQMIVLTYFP
Jurkat NFkB inh: lowers PMA/ionomycin-induced NF-kB signal in Jurkat cells; PMA/ionomycin-induced NF-kB luciferase reporter, luminescence; inhibition, % at 4 µM; actives 0.53% (n = 330,000); in the data active = inhibition above about 50%
697 NFkB inh: lowers PMA/ionomycin-induced NF-kB signal in 697 B cells; 697 B-cell NF-kB luciferase reporter, 16 h; inhibition, % at 4 µM; actives 0.33% (n = 330,000); AID 435022; in the data active = inhibition above about 35%
Beta apoptosis: beta cell apoptosis inhibition; protection from apoptosis, % (no concentration beside the values); actives 0.8% (n = 300,000); INS-1E cytokine-induced death, ATP luminescence, 48 h; percent of positive-control rescue, neutral wells zero;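 active = Every replicate reaches about 75%, or at least half do and their mean reaches it too, limit read from the data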;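 note: 0% = cytokine-treated negative control wells and 100% = positive control rescue; higher means more ATP so stronger rescue from cytokine killing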
NTR1 agonist: activates human neurotensin receptor 1 | actives 0.17% (n = 330,000) | NTR1-U2OS beta-arrestin-GFP spot imaging, agonist mode | activation, % at 20 µM;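 active = activation at or above 40% of the spot to cytoplasm intensity ratio, with at least 20 cells analyzed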;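 note: 0% = DMSO without peptide and 100% = 100 nM NTR1 peptide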
A1 inh: inhibitors of the anti-apoptotic protein A1, read as caspase activation | MEF A1-2A-BIM cells, Caspase-Glo 3/7 luminescence, 3 h; percent of clofoctol response, vehicle zero | caspase activation, % (concentration not given with the values) | actives 0.066% (n = 330,000) | AID 2462;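 active = over half of replicate activation scores above 10%, or exactly half above 10 with the replicate mean above 10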
Jurkat NFkB conf: inhibitors of the PMA/ionomycin-induced NF-kB reporter in Jurkat cells, retest | Jurkat NF-kB luciferase, 16 h | shares compounds with Jurkat NFkB inh | actives 27% (n = 2,700) | inhibition, % at 4 µM;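 active = inhibition reaching about 45% at 4 µM in either replicate, limit read from the data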;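 note: plate controls were PMA/ionomycin stimulated DMSO wells for no effect and unstimulated DMSO wells for full effect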
697 NFkB conf: lowers PMA/ionomycin-induced NF-kB signal in 697 B cells; shares compounds with 697 NFkB inh; 697 B-cell NF-kB luciferase, 16 h; inhibition, % at 4 µM; actives 35% (n = 2,000); in the data active = inhibition mostly above about 28%, no sharp cut-off; inactive = mostly below about 22%
Mdm2-MdmX conf: confirmation of human Mdm2/MdmX interaction inhibitors | shares compounds with Mdm2 MdmX PPI | Mdm2-MdmX binding, luminescent assay | inhibition, % at 8 µM | actives 55% (n = 10,000) | AID 489028; in the data active = inhibition above about 40%
FLuc counter: counter-screen for Mdm2/MdmX inhibitors: full-length luciferase. shares compounds with Mdm2 MdmX PPI. SaOS-2 full-length luciferase counterscreen, luminescence. inhibition, % at 8 µM. actives 77% (n = 6,200);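 active = mean inhibition at 8 µM reaching about 37%, which flags the compound as non-specific, limit read from the data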;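 note: p53-null SaOS-2 cells with luciferase driven by a doxycycline-inducible promoter; compound on cells about two nights before reading with doxycycline added after day one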
* marks the source's active call; other numbers are inactive results; i = inactive; nt = no result shown.

SMILES	Mdm2 MdmX PPI	Jurkat NFkB inh	697 NFkB inh	Beta apoptosis	NTR1 agonist	A1 inh	Jurkat NFkB conf	Mdm2-MdmX conf	FLuc counter	others
c1cc2c(cc1C1=NNC(=NC3CC3)SC1)OCCO2	92*	60*	57*	35	2	-8	78*	86*	56*	697 NFkB conf=24
CCC(=O)NC(c1cccs1)c1ccc2cccnc2c1O (stereo not given)	82*	63*	-41	107*	5	0	47*	84*	23
O=C(CNCc1ccc(F)cc1)Nc1ccc(S(=O)(=O)N2CCOCC2)cc1	-2	12	-3	5	1	0	nt	nt	nt
COc1ccc(O)c(C(=O)CC(=O)c2ccc(F)cc2)c1	-8	-133	-296	-4	9	-6	nt	nt	nt	697 NFkB conf=-303
Cn1cc(CNCc2cn[nH]c2-c2ccc(F)cc2)c(-c2ccc3c(c2)OCCO3)n1	13	9	-10	-3	-2	0	nt	nt	nt
CCN1C=CC(=C2C(=O)c3ccccc3C2=O)C=C1	72*	54*	5	21	12	-1	45*	78*	37*
Cc1c(C(=O)OCCOc2ccccc2)[nH]c2c1C(=O)CCC2	-42	-83	-331	13	0	-1	nt	nt	nt	697 NFkB conf=-380
COc1cc(-c2nc3cnccn3c2Nc2ccc(C(C)C)cc2)ccc1O	34	-11	-52	nt	18	-1	nt	nt	nt
Clc1ccc(Cn2ncc3c(NCc4ccccc4)ncnc32)c(Cl)c1	69*	65*	-52	-11	3	0	32	69*	39*
CCN1C/C(=C/c2ccc(OC)c(O)c2)C(=O)/C(=C/c2ccc(OC)c(O)c2)C1	100*	89*	-118	97*	5	1	44*	100*	41*
Cc1cccc(C(=O)n2c(=S)nc3cc(C)ccn32)c1	17	-132	-367	0	0	-5	nt	nt	nt	697 NFkB conf=-349
Cc1ccc(S(=O)(=O)N2CCOCC2)cc1C(=O)OCC(=O)NCCc1ccccc1	14	6	2	5	-1	1	nt	nt	nt
COc1cc(-c2noc(C)c2/C=C/c2ccc(N)cc2)cc(OC)c1OC	84*	58*	-149	52	5	0	8	86*	108*
O=C(NCCc1ccccc1F)c1ccc2c(c1)OCCO2	89*	76*	55*	1	-1	-9	82*	92*	49*	697 NFkB conf=39*
COc1cc([N+](=O)[O-])cc(/C=N/NC(=O)c2ccc(NC(=O)c3ccc(C)cc3)cc2)c1O	88*	86*	81*	nt	1	nt	55*	94*	33	697 NFkB conf=77*
Cc1ccc(/C=C2/CCc3c([nH]c4ccccc34)C2=O)cc1	-57	-156	-255	6	-2	-5	-91	nt	nt	697 NFkB conf=-181
O=c1[nH]c(CN2CCN(c3ccc(O)cc3)CC2)nc2scc(-c3ccc(Cl)cc3)c12	59*	60*	-47	8	1	1	20	54*	58*
O=C1c2c(O)ccc(O)c2C(=O)c2c(NCCNCCO)ccc(NCCNCCO)c21	100*	100*	74*	67	2	0	89*	98*	2	697 NFkB conf=-63
COc1ccc([C@H]2CC(=O)C=C(c3c(OC)cccc3OC)C2)cc1	56*	57*	-59	14	0	0	51*	53*	51*
CCN(CC)S(=O)(=O)c1ccc(C(=O)Nc2nnc(CSC)o2)cc1	25	3	-4	5	0	2	nt	nt	nt
O=C(NCc1ccccn1)c1cc(-c2ccc(-c3ccccc3)cc2)nc2ccccc12	84*	-53	i	-4	6	-3	nt	61*	54*	697 NFkB conf=i
Cc1ccc2nc(-c3ccccc3N)[nH]c2c1	-183	-149	-265	1	0	-9	nt	nt	nt	697 NFkB conf=-196
CC1CCN(c2c(NCc3ccc(C(=O)N4CCc5ccccc54)cc3)c(=O)c2=O)CC1	65*	58*	-7	16	-3	1	45	53*	39*
COc1cccc(/C=N/Nc2ncnc3scc(-c4ccccc4)c23)c1O	82*	73*	-20	103*	18	-1	57*	80*	14
Cn1c(/C=C/c2ccc([N+](=O)[O-])o2)nc2ccccc2c1=O	91*	82*	-35	106*	-1	1	26	70*	53*
SMILES	Mdm2 MdmX PPI	Jurkat NFkB inh	697 NFkB inh	Beta apoptosis	NTR1 agonist	A1 inh	Jurkat NFkB conf	Mdm2-MdmX conf	FLuc counter	others
Cc1cc(N/N=C/c2ccccc2O)c2ccccc2n1	21	-33	-31	42	6	0	nt	nt	nt
COC(=O)C1=C(Nc2ccc(C)cc2)C=C(C)C(C(=O)OC)C1c1ccc(OC)cc1 (stereo not given)	44	20	0	19	-4	1	nt	nt	nt
O=C1CN(c2nc(-c3cccnc3)nc3sc4c(c23)CCCC4)CCN1	25	-8	-23	4	3	-1	nt	nt	nt
CCn1cc(CN2CCC(n3nccc3NC(=O)C(OC)c3ccccc3)CC2)cn1 (stereo not given)	12	5	13	-5	0	1	nt	nt	nt
Cc1cccc(Nc2nc(-c3ccccn3)cs2)n1	-105	-185	-169	47	2	-10	-93	nt	nt
CCCCc1ccc(N/C(N)=N/c2nc(C)cc(C)n2)cc1	66*	75*	-40	124*	19	-1	30	33	nt
N#Cc1ccc(-c2cccnc2)nc1SCC(=O)Nc1sc2c(c1C#N)CCC2	10	6	-10	1	9	0	nt	nt	nt
CCOc1cc(S(=O)(=O)NCc2cccs2)ccc1Cl	30	-3	0	-1	0	1	nt	nt	nt
c1ccc(-c2ccc(-c3nc(-c4ccncc4)no3)cc2)cc1	-46	-94	-301	-5	1	-7	nt	nt	nt	697 NFkB conf=-260
CC1=CC(C)(C)Nc2ccc(OC(=O)CN3C(=O)c4ccccc4C3=O)cc21	97*	-2	59*	-8	-2	0	nt	26	13	697 NFkB conf=39*
Cc1cccc(OCC(=O)Nc2cccc(-c3nnc(-c4ccccc4)o3)c2)c1C	14	-13	-93	1	2	1	nt	nt	nt
Cc1nc2ccccc2c2c(N)c3ccccc3n12	22	24	20	-26	0	1	nt	nt	nt

Screening data from PubChem.
